These results are taken from PubChem BioAssay (NCATS).

Assay [1] in a line: qHTS profiling for inhibitors of Plasmodium falciparum (3D7) proliferation (AID 743322).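 Note: infected erythrocytes exposed to compound for 72 h before lysis; 100% = DMSO vehicle wells and 0% = 0.29 µM artemisinin.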 As to conditions: P. falciparum 3D7 proliferation; at 28.7 µM (top of the series) unless noted. The procedure, abridged: (§1)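 Erythrocytes infected with P. falciparum (0.3% parasitemia, 2.5% hematocrit) incubated with compounds 72 h at 37 C, 5% CO2. Lysis with saponin/Triton buffer containing SYBR Green I, overnight at room temperature in the dark; DNA fluorescence (485/535 nm) normalised to 0.29 uM artemisinin and DMSO.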
Background: Quantitative high-throughput screening tests each substance at several concentrations.

Assay [2] can be described thus: qHTS profiling for inhibitors of Plasmodium falciparum (DD2) proliferation (AID 743323). As to conditions: lower = more inhibition; at 28.7 µM (top of the series) unless noted. The procedure, abridged:
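P. falciparum Dd2-infected erythrocytes (0.3% parasitemia, 2.5% hematocrit) exposed 72 h at 37 C, 5% CO2. Lysis with SYBR Green, overnight at room temperature, fluorescence 485/535 nm; normalized to 0.29 uM artemisinin and DMSO.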

Assay [3] is described as follows: qHTS profiling of the MIPE4 collection as inhibitors of Plasmodium falciparum (3D7) proliferation (AID 743344).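 Note: scaled between DMSO vehicle wells and 0.29 µM artemisinin as full inhibition.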 As to conditions: P. falciparum 3D7 in erythrocytes, SYBR Green DNA fluorescence, 72 h; at 28.5 µM (top of the series) unless noted. In short, it runs like this: as §1
Assay [4] in a line: qHTS profiling of the MIPE4 collection as inhibitors of Plasmodium falciparum (DD2) proliferation (AID 743345). As to conditions: P. falciparum Dd2 in erythrocytes, SYBR Green DNA, 72 h; at 28.5 µM (top of the series) unless noted. In short, it runs like this: as §1
The nature of assay [5]: qHTS profiling of the MIPE4 collection as inhibitors of Plasmodium falciparum (DD2) proliferation (Rep 2) (AID 743346). As to conditions: P. falciparum Dd2 in erythrocytes, SYBR Green DNA, 72 h; at 28.5 µM (top of the series) unless noted. The procedure, abridged:
as §1

A short description of assay [6]: qHTS profiling of the MIPE4 collection as inhibitors of Plasmodium falciparum (HB3) proliferation (AID 743347).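 Note: plate controls were DMSO vehicle wells for no effect and artemisinin wells for full effect.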 As to conditions: P. falciparum HB3 in erythrocytes, SYBR Green DNA, 72 h; at 28.5 µM (top of the series) unless noted. In short, it runs like this:
as §1

A short description of assay [7]: High-throughput drug toxicity screening in the BPDCN cell line Gen2.2 (AID 1224824).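 Note: cells exposed to compounds for 48 h before reading.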 Conditions: Gen2.2 BPDCN cells; at 45.8 µM (top of the series) unless noted. The procedure, abridged: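 Seed 500 exponentially growing Gen2.2 cells/well; add compounds by pin tool; incubate 48 h, 37 °C, 5% CO2; add CellTiter-Glo, 15 min RT; read luminescence. % activity vs DMSO (100%) and bortezomib (0%).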

Assay [8] in a line: High-throughput drug toxicity screening in the BPDCN cell line Cal-1 (AID 1224825). As to conditions: Cal-1 BPDCN cell viability, qHTS; at 45.8 µM (top of the series) unless noted. In short, it runs like this: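 500 Cal-1 cells/well, RPMI + glutamine + 10% FBS (phenol red-free); cpd added by pin tool; 48 h, 37C, 5% CO2; CTG 15 min RT, lumi read. Normalised: DMSO 100%, bortezomib 9.2 uM 0%.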

A short description of assay [9]: qHTS assay for measurement of the activity of small molecule inhibitors on Zika virus induced Caspase-3 activity in human iPSC derived neural progenitor cells (hNPCs) (AID 1224857; active = well fitted curve in the direction sought with a large enough effect; an effect the other way counts as inactive or inconclusive; note: % of control where 0% means no effect; nearly all actives have a fitted effect of over 65% in size). As to conditions: hNPCs ZIKV-induced caspase-3/7, Caspase-Glo luminescence, 6 h; series mostly up to 45.7 µM. In short, it runs like this:
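After overnight (16–20 h) culture at 350 cells/well, hNPCs get compound, then ZIKV 2 FFU/cell one hour later. Six hours on, Caspase-Glo 3/7 is added and luminescence measured.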

A short description of assay [10]: qHTS assay for measurement of the activity of small molecule inhibitors on Zika virus induced Caspase-3 activity in human astrocytoma cells (AID 1224859; active = well fitted curve in the direction sought with a large enough effect; an effect the other way counts as inactive or inconclusive;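 note: plate controls were ZIKV-infected untreated cells for no effect and uninfected cells for full effect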). As to conditions: SNB-19 ZIKV-induced caspase-3/7, luminescence, 6 h; series mostly up to 45.7 µM. In short, it runs like this:
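Inhibition of Zika-induced caspase-3/7 activity: SNB-19 cells, 1 h compound pretreatment, ZIKV 2 FFU/cell for 6 h at 37 C, Caspase-Glo luminescence read-out.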

Assay [11] is described as follows: qHTS Screen of the MIPE 4.0 Collection Against Ewings Sarcoma (RDES) (AID 1259252; active = well fitted curve in the direction sought with a large enough effect; an effect the other way counts as inactive or inconclusive;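 note: 100% = DMSO-treated cells and 0% = medium-only wells without cells; nearly all actives have a fitted effect of over 35% in size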). Conditions: RD-ES Ewing sarcoma viability, CellTiter-Glo, 48 h; series mostly up to 45.8 µM. The procedure, abridged: (§2)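 CellTiter-Glo luminescence after 48 h compound exposure (titration) gave viability; percent activity used DMSO-treated cells as no inhibition and medium-only wells as full inhibition. Cells grown in RPMI/5% FBS, dosed 4 h post-seeding.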

Assay [12] can be described thus: qHTS Screen of the MIPE 4.0 Collection Against Ewings Sarcoma (TC32) (AID 1259256; active = well fitted curve in the direction sought with a large enough effect; an effect the other way counts as inactive or inconclusive; note: nearly all actives have a fitted effect of over 45% in size; note: potency is the fitted concentration of half-maximal effect). As to conditions: TC32 Ewing sarcoma viability, CellTiter-Glo, 48 h; series mostly up to 45.8 µM. The procedure, abridged:
as §2

A short description of assay [13]: qHTS profiling for inhibitors of Plasmodium falciparum (HB3) proliferation (AID 743324; active = well fitted curve in the direction sought with a large enough effect; an effect the other way counts as inactive or inconclusive;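 note: 100% = DMSO vehicle wells and 0% = artemisinin-treated control wells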). Conditions: Plasmodium falciparum HB3 blood-stage proliferation; at 28.7 µM (top of the series) unless noted. The procedure, abridged: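 P. falciparum HB3 grown in erythrocytes (0.3% parasitemia, 2.5% hematocrit final) with compound for 72 h at 37 C, 5% CO2. Parasite DNA detected by SYBR Green after saponin/triton lysis overnight; normalized to 0.29 uM artemisinin and DMSO.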

The nature of assay [14]: qHTS Screen of the MIPE 4.0 Collection Against Ewings Sarcoma (TC71) (AID 1259253; active = well fitted curve in the direction sought with a large enough effect; an effect the other way counts as inactive or inconclusive;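 note: 100% = DMSO-treated cells and 0% = medium-only wells without cells; nearly all actives have a fitted effect of over 40% in size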). Conditions: TC71 Ewing sarcoma viability, CellTiter-Glo, 48 h; series mostly up to 45.8 µM. The procedure, abridged: as §2
Assay [15] in a line: qHTS Screen of the MIPE 4.0 Collection Against Ewings Sarcoma (EW8) (AID 1259255; active = well fitted curve in the direction sought with a large enough effect; an effect the other way counts as inactive or inconclusive;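 note: 100% = DMSO-treated cells and 0% = medium-only wells without cells; nearly all actives have a fitted effect of over 35% in size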). Conditions: EW8 Ewing sarcoma viability, CellTiter-Glo, 48 h; series mostly up to 45.8 µM. The procedure, abridged: as §2

Results filed as inconclusive are left out. Activity calls are given as the source filed them. Unless noted, the rule behind the calls is not given here.

`COc1ccc(CCN2CCN(CCCc3ccccc3)CC2)cc1OC`: the remaining parasite growth % (stronger effect = lower value) in [1] amounted to 9.47%. In assay [2], this compound returned an activity, percent of control of 65.7%. In assay [3], the parasite growth, % of DMSO control is 28.6%. The parasite growth remaining, % of DMSO control (lower = more inhibition) in [4] was 95.6%. In [5], this compound gave a parasite growth, % of control (lower = inhibition) of 30%. Further, the growth, % of control in [6] was found to be 21.1%. In [7], the cell viability, % of control (lower = more cytotoxic) worked out at 340%. In assay [8], this compound returned a viability (% of control) of 64.5%. Besides, the Potency result in [9], in [10], in assay [11] and in [12] was “inactive” throughout.
As for `Cn1cc(-c2ccc3nnc(C(F)(F)c4ccc5ncccc5c4)n3n2)cn1`, the remaining parasite growth % (stronger effect = lower value) in assay [1] worked out at 40.4%. For the same compound, the activity, percent of control in [2] is 62.2%. The remaining proliferation (% of control), lower = more inhibition in assay [13] was 17.3%. In assay [3], this compound returned a parasite growth, % of DMSO control of 24.5%. In addition, in assay [4], the parasite growth remaining, % of DMSO control (lower = more inhibition) was 70.3%. The compound also registered a parasite growth, % of control (lower = inhibition) in assay [5] of 41.1%. The growth, % of control in [6] was 35.2%. Besides, in assay [7], the cell viability, % of control (lower = more cytotoxic) was determined as 55.7%. This compound also had a viability (% of control) in [8] of 64.2%. Also, the Potency entry in assay [9] and in [10] was “inactive” in each case. In assay [12], the Potency was 0.833 µM (active).
For `COc1cc(Oc2ccnc3cc(OC)c(OC)cc23)ccc1NC(=O)NC(C)c1nccs1` (stereo unspecified), the remaining parasite growth % (stronger effect = lower value) in assay [1] worked out at 69.7%. In assay [2], this compound returned an activity, percent of control of 56.8%. Moreover, in assay [13], the remaining proliferation (% of control), lower = more inhibition came out at 16.5%. Further, in assay [3], the parasite growth, % of DMSO control came out at 22.7%. Besides, the parasite growth remaining, % of DMSO control (lower = more inhibition) in [4] is 85.4%. The same compound yielded a parasite growth, % of control (lower = inhibition) in assay [5] of 40.3%. For the same compound, the growth, % of control in [6] is 71.5%. The cell viability, % of control (lower = more cytotoxic) in assay [7] was found to be 98.9%. Besides, in assay [8], the viability (% of control) was 32.2%. Also, the Potency entry in assay [9] and in [10] was “inactive” throughout.
In the case of `O=C(OCC#CCSc1nnc(-c2ccc3ccccc3c2)o1)c1cc2ccccc2s1`, the remaining parasite growth % (stronger effect = lower value) in assay [1] was found to be 117%. In addition, in assay [13], the remaining proliferation (% of control), lower = more inhibition worked out at 125%.
For the compound `C[C@]1(c2nc3c(C(N)=O)cccc3[nH]2)CCCN1`, in [1], the remaining parasite growth % (stronger effect = lower value) turned out to be 93.1%. The activity, percent of control in [2] came out at 87.4%. Also, the remaining proliferation (% of control), lower = more inhibition in assay [13] turned out to be 94%. This compound had a parasite growth, % of DMSO control in assay [3] of 88.7%. In addition, in assay [4], the parasite growth remaining, % of DMSO control (lower = more inhibition) is 94.9%. In assay [5], the parasite growth, % of control (lower = inhibition) was determined as 85.5%. In [6], this compound came in with a growth, % of control of 88.5%. For the same compound, in [7], the cell viability, % of control (lower = more cytotoxic) is 50.9%. In [8], this compound came in with a viability (% of control) of 88%. The Potency result in assay [9], in assay [10], in [14] and in assay [15] was “inactive” in each case. Further, the Potency in [12] was 18.7 µM (active).
